Laboratory results reported in PubChem BioAssay (NCATS).
Values joined by “and” are separate entries in the source; they are usually repeats but may differ in a detail not shown here. Equal entries are not always repeated. Records with an inconclusive call do not appear. Active and inactive are the calls of the source. Unless noted, calls follow the shape of the dose curve; as a rule, active = well fitted curve in the direction sought with a large enough effect; inconclusive = small, poorly fitted or top-dose-only effect, or another doubt; inactive = no such curve, though single readings can be large; an effect the other way counts as inactive or inconclusive.

Columns and labels:
[1] = molecular target: Alpha-galactosidase A (Homo sapiens) (UniProt P06280); experiment: Counterscreen for Glucocerebrosidase Inhibitors: qHTS Assay for Human alpha-Galactosidase at pH 4.5 (AID 992); also: 0% is about no effect
In short: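 Enzyme at 2 nM final was combined with compound (0.7 nM to 77 uM) and 80 uM 4-methylumbelliferyl alpha-D-galactopyranoside in 50 mM citric acid, 0.005% Tween-20, pH 4.5. After 20 min at room temperature, fluorescence was read (Ex 365/Em 440 nm); AC50 came from Hill fits.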

[2] = molecular target: alpha-glucosidase (Oryza sativa, rice) (UniProt Q653V4); experiment: Counterscreen for Glucocerebrosidase Inhibitors: qHTS Assay for Rice alpha-Glucosidase at pH 5.0 (AID 997);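 also: 0% = full activity with enzyme and -100% = basal without enzyme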
In short: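 Rice alpha-glucosidase (4 nM final) with 400 uM 4-methylumbelliferyl-alpha-D-glucopyranoside in citrate buffer pH 5.0, 20 min at room temperature, stopped at pH 10; fluorescence 365/440 nm, compounds 0.7 nM–77 uM, AC50 from Hill fits.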

[3] = qHTS Assay for Lipid Storage Modulators (AID 1519; calls by dose curve; as to activity change, negative = inhibition: % is scaled to controls: 0 for no effect and ±100 for the full control effect); details: Drosophila S3 cells, BODIPY lipid droplet/cell ratio, laser cytometry, cells loaded with oleic acid
In short: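 Cells seeded at 5,000 per well were treated with compounds over a concentration series and loaded with oleic acid (400 uM, as added). Lipid droplet fluorescence (488 nm excitation, 500-530 nm channel) was read by laser-scanning cytometry and normalized to 20 uM Triacsin C.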

[4] = molecular target: DNA repair nuclease/redox regulator APEX1 (Homo sapiens) (UniProt P27695); experiment: qHTS Validation Assay for Inhibitors of the Human Apurinic/apyrimidinic Endonuclease 1 (APE1) (AID 1705;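 also: TAMRA fluorescence gain over two minutes as APE1 cuts a quenched THF abasic duplex; % is scaled to controls: 0 for no effect and ±100 for the full control effect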)
In short: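 Human APE1 was preincubated with compound for 15 min at room temperature, then 50 nM (final) THF-abasic double-stranded DNA substrate bearing 5'-TAMRA and 3'-BHQ-2 was added. Incision-driven fluorescence rise (ex 525/em 598 nm) was read kinetically.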

[5] = Counterscreen for APE1 Inhibitors: Fluorescent Dye Displacement Validation Assay (AID 1707);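 also: plate controls were ThO with dsDNA and no compound for no effect and ThO without dsDNA for full effect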
In short: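 Thiazole Orange displacement from dsDNA: 250 nM ThO with 50 nM TAMRA-labelled abasic-site (tetrahydrofuran) duplex in 50 mM Tris-HCl pH7.5, 50mM NaCl, 2 mM MgCl2, 0.01% Tween-20. Loss of endpoint fluorescence (ex 480 nm, em 540 nm) flags DNA binders.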

[6] = molecular target: Endonuclease 4 (Escherichia coli (strain K12)) (UniProt P0A6C1); experiment: Counterscreen for APE1 Inhibitors: qHTS Validation Assay for Inhibitors of Endonuclease IV (AID 1708); also: % is scaled to controls: 0 for no effect and ±100 for the full control effect
In short: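 E. coli EndoIV at 2 nM final, preincubated 15 min at room temperature with compound, then 50 nM TAMRA/BHQ-2 THF abasic-site duplex added. Buffer: 50 mM Tris-HCl pH 7.5, 50 mM NaCl, 2 mM MgCl2, 1 mM DTT, 0.01% Tween-20. Kinetic fluorescence increase, third minus first read.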

[7] = qHTS for differential inhibitors of proliferation of Plasmodium falciparum line 7G8 (AID 1815);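 also: parasite growth measured after three days of incubation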; also: potency is read from the fitted curve at half-maximal effect;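 as to activity change, negative = inhibition: plate controls were vehicle wells for no effect and reference inhibitor wells for full effect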
[8] = qHTS for differential inhibitors of proliferation of Plasmodium falciparum line GB4 (AID 1816); details: Potency: Plasmodium falciparum GB4 proliferation inhibition;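 also: parasite growth measured after 72 h incubation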; also: potency is read from the fitted curve at half-maximal effect;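 as to activity change, negative = inhibition: 0% = vehicle DMSO and -100% = reference inhibitor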
[9] = qHTS for differential inhibitors of proliferation of Plasmodium falciparum line 3D7 (AID 1876); also: potency is read from the fitted curve at half-maximal effect
[10] = qHTS for differential inhibitors of proliferation of Plasmodium falciparum line W2 (AID 1883); details: Potency: Plasmodium falciparum W2 proliferation inhibition;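 also: parasites grown with compound for 72 h before lysis and staining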; also: potency is read from the fitted curve at half-maximal effect;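 as to activity change, negative = inhibition: 0% = vehicle wells and -100% = control inhibitor wells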
[11] = qHTS for differential inhibitors of proliferation of Plasmodium falciparum line D10 (AID 1877);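 also: parasites grown with compound for 72 h before DNA staining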; also: potency is read from the fitted curve at half-maximal effect;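 as to activity change, negative = inhibition: plate controls were vehicle wells for no effect and reference inhibitor wells for full effect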
[12] = qHTS for differential inhibitors of proliferation of Plasmodium falciparum line Dd2 (AID 1882); details: Potency: Plasmodium falciparum Dd2 proliferation inhibition; also: nearly all actives have a fitted effect of over 65% in size; also: potency is read from the fitted curve at half-maximal effect;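 as to activity change, negative = inhibition: plate controls were DMSO vehicle for no effect and 0.29 µM artemisinin for full effect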
In short: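 Dd2-infected erythrocytes (0.3% parasitemia, 2.5% hematocrit final) incubated with compound 72 h at 37 C, 5% CO2; lysed with saponin/Triton buffer containing SYBR Green I, incubated overnight in the dark, then read by fluorescence (485/535 nm). Normalized to 0.29 uM artemisinin and DMSO.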

[13] = qHTS for differential inhibitors of proliferation of Plasmodium falciparum line HB3 (AID 1886); details: Potency: Plasmodium falciparum HB3 proliferation inhibition;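 also: parasites grown with compound for 72 h before SYBR Green readout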; also: potency is read from the fitted curve at half-maximal effect;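 as to activity change, negative = inhibition: plate controls were vehicle for no effect and reference inhibitor for full effect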
[14] = Cell Viability - LYMP2-024 (AID 988);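 also: plate controls were DMSO only for no effect and 92 µM tetraoctylammonium bromide for full effect; nearly all actives have a fitted effect of over 60% in size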
In short: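 Human lymphoblastoid LYMP2-024 cells (2500/well) rested 5 hr, then treated with compound for 24 hr at 37 C in complete medium. Viability was measured as intracellular ATP by CellTiter-Glo luminescence. AC50 values came from Hill-equation fits.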

[15] = Cell Viability - LYMP2-026 (AID 989); also: % is scaled to controls: 0 for no effect and ±100 for the full control effect; nearly all actives have a fitted effect of over 50% in size
In short: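 Human lymphoblastoid LYMP2-026 cells, 2500/well, exposed to compound 24 h at 37 C in complete medium. Viability as intracellular ATP by CellTiter-Glo luminescence; AC50 from Hill fits of qHTS concentration-response.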

[16] = Cell Viability - LYMP1-002 - Assay at 24 hr (AID 993); also: % is scaled to controls: 0 for no effect and ±100 for the full control effect
In short: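 Human lymphoblastoid LYMP1-002 cells (2500/well) treated 24 h at 37 °C; viability as intracellular ATP by CellTiter-Glo luminescence. Tetraoctylammonium bromide as positive control; AC50 from Hill-equation fits of qHTS concentration-response.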

[17] = Cell Viability - LYMP1-002 - Assay at 40 hr (AID 994);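 also: 0% = DMSO only and full inhibition = 92 µM tetraoctylammonium bromide; nearly all actives have a fitted effect of over 60% in size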
In short: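 LYMP1-002 human lymphoblastoid cells (2500/well, complete medium) were treated with compounds for 40 hr at 37 C. Intracellular ATP was measured by CellTiter-Glo luminescence, and AC50 values came from Hill-equation fits of concentration-response data; tetraoctylammonium bromide was the positive control.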

[18] = measured here: cell count channel max response
[19] = measured here: lipid channel max response

Chain of Alpha-galactosidase A (Homo sapiens) (P06280 whole entry, looked up): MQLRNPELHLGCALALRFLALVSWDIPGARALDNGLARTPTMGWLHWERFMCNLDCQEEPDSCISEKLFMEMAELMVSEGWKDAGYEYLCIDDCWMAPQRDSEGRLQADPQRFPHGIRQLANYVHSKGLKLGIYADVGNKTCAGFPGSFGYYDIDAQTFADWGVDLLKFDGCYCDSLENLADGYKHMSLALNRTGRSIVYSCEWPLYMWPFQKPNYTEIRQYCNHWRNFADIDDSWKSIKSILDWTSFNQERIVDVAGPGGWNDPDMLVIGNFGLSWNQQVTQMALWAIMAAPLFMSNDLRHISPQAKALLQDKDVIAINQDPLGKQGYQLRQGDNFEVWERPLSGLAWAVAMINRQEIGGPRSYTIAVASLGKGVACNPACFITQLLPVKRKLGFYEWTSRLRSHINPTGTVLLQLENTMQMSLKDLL
Chain of DNA repair nuclease/redox regulator APEX1 (Homo sapiens) (P27695 whole entry, looked up): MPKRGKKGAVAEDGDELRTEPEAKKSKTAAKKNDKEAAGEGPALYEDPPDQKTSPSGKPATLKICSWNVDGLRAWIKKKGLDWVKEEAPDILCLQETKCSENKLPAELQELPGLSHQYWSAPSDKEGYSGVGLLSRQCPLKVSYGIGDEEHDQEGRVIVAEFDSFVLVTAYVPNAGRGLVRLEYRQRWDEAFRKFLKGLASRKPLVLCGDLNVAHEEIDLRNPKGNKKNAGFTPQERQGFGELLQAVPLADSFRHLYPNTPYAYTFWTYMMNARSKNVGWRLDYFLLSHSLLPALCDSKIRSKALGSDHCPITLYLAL

C[N+](C)(C)CCOC(N)=O
inactive: outcome [1] | outcome [2] | activity change, negative = inhibition ([3]; at 25.7 µM (top of the series)) 1.99% | Potency [4] | outcome [5] | Potency [6] | Potency [7] | Potency [8] | Potency [9] | Potency [11] | Potency [12] | Potency [10] | Potency [13]
10.4%: max response [3, 18]
11.4%: max response [3, 19]

CN(C)C/C=C(/c1ccc(Br)cc1)c1cccnc1
active: Potency [7] 7.08 µM | Potency [8] 12.6 µM | Potency [9] 10 µM | Potency [11] 11.2 µM | Potency [10] 7.08 µM
inactive: Potency [4] | outcome [5] | Potency [6]

CC(=O)Oc1cc(C(C)C)c(OCCN(C)C)cc1C
-5.49%: max response [3, 19]
active: Potency [10] 7.94 µM
inactive: outcome [1] | outcome [2] | activity change, negative = inhibition ([3]; at 25.7 µM (top of the series)) -0.785% | Potency [4] | outcome [5] | Potency [6] | Potency [9] | Potency [11] | Potency [13]
-9.94%: max response [3, 18]

OCCN1CCN(CCCN2c3ccccc3C=Cc3ccccc32)CC1
45.9%: max response [3, 18] | max response [3, 19]
inactive: outcome [1] | outcome [2] | activity change, negative = inhibition ([3]; at 57.5 µM (top of the series)) -1.21% | outcome [5] | Potency [6]
active: Potency [7] 3.16 µM and 3.98 µM | Potency [8] 5.01 µM and 4.47 µM | Potency [9] 11.2 µM and 8.91 µM | Potency [11] 10 µM | Potency [12] 5.62 µM and 7.94 µM | Potency [10] 2.51 µM and 2.24 µM | Potency [13] 8.91 µM and 12.6 µM

CCN1CCc2nc(N)oc2CC1
-8.22%: max response [3, 18]
inactive: outcome [1] | outcome [2] | activity change, negative = inhibition ([3]; at 57.5 µM (top of the series)) 0.659% | outcome [5] | Potency [6] | Potency [7] | Potency [8] | Potency [9] | Potency [11] | Potency [12] | Potency [10] | Potency [13]
-7.55%: max response [3, 19]

c1cc(CN2CCCCC2)cc(OCCCNc2nc3ccccc3s2)c1
active: Potency [7] 7.08 µM | Potency [8] 6.31 µM | Potency [9] 2.51 µM | Potency [11] 8.91 µM | Potency [12] 7.08 µM | Potency [10] 2.51 µM | Potency [13] 11.2 µM
inactive: outcome [1] | outcome [2] | activity change, negative = inhibition ([3]; at 57.5 µM (top of the series)) -4.93% | Potency [4] | outcome [5]
18.9%: max response [3, 18]
13%: max response [3, 19]

CCCN(CCC)C(=O)C(CCC(=O)O)NC(=O)c1ccccc1 (stereo not given)
19.5%: max response [3, 18]
inactive: activity change, negative = inhibition ([3]; at 57.5 µM (top of the series)) 2.72% | Potency [4] | outcome [5] | Potency [7] | Potency [8] | Potency [9] | Potency [11] | Potency [12] | Potency [10] | Potency [13]
23.3%: max response [3, 19]

C[N+](C)(C)CCOC(=O)CCC(=O)OCC[N+](C)(C)C
inactive: outcome [1] | outcome [2] | Potency [4] | outcome [5] | Potency [6] | Potency [7] | Potency [8] | Potency [9] | Potency [11] | Potency [12] | Potency [10] | Potency [13]

CCN(CC)CCNC(=O)c1ccc(NC(C)=O)cc1
inactive: outcome [1] | outcome [2] | Potency [4] | outcome [5] | Potency [6] | Potency [7] | Potency [8] | Potency [9] | Potency [11] | Potency [12] | Potency [10] | Potency [13]

COc1ccc(CN(CCN(C)C)c2ccccn2)cc1
active: Potency [8] 8.91 µM | Potency [10] 5.62 µM
5.42% [middle of 4 runs]: max response [3, 18]
inactive: Potency [14] | outcome [15] | outcome [1] | outcome [16] | Potency [17] | outcome [2] | activity change, negative = inhibition ([3]; at 25.7 µM (top of the series)) 1.57% | activity change, negative = inhibition ([3]; at 57.5 µM (top of the series)) 2.66% and 4.86% and -0.667% | outcome [5] | Potency [6] | Potency [9] | Potency [11] | Potency [13]

O=C1NCN(c2ccccc2)C12CCN(CCCC(c1ccc(F)cc1)c1ccc(F)cc1)CC2
inactive: outcome [2] | activity change, negative = inhibition ([3]; at 25.7 µM (top of the series)) -8.24% | Potency [4] | outcome [5]
-19.4%: max response [3, 18]
active: Potency [7] 4.47 µM | Potency [8] 8.91 µM | Potency [9] 2 µM | Potency [11] 10 µM | Potency [12] 8.91 µM | Potency [10] 2.82 µM | Potency [13] 7.08 µM
-26.6%: max response [3, 19]
